From ChEMBL document CHEMBL1201862, “PubChem BioAssay data set” (2004)
The campaign covered roughly 310,000 compounds. About 17,000 (5.5%) were called active. Another 11% or so got no clear call; they are omitted. The rule behind the calls is not given here. The entries come from a sample that favours actives as a whole.

Biological target: T1, Nuclear receptor ROR-gamma (Mus musculus) (UniProt P51450)
T1 sequence (whole entry): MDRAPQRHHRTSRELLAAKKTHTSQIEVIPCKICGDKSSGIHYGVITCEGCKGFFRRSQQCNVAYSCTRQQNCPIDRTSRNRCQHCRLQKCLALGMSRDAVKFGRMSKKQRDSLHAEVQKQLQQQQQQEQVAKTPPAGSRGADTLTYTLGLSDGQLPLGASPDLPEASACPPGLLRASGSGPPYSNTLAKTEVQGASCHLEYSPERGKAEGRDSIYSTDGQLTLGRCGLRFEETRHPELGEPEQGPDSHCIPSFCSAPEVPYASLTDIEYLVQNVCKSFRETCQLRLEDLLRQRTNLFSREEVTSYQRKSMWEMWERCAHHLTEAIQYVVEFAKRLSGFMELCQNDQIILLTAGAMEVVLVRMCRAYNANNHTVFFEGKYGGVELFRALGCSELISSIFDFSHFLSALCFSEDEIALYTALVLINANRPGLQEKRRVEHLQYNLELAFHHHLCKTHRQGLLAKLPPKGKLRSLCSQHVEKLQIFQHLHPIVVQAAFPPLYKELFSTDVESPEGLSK
Assay: qHTS for inhibitors of ROR gamma transcriptional activity.
Format: functional

Row | SMILES | Potency
1 | Cl[Te]1(Cl)OCCO1 | 15.8 µM (active)
2 | COC[C@@H]([C@H](O)[C@H](O)C(=O)NCC[C@H](C)c1nc(/C=C/C[C@@H]2O[C@]3(C[C@@H](O)[C@@H]2C)O[C@H]([C@H](C[C@H](O)[C@H](C)[C@H](O)[C@H](C)/C=C(C)/C(C)=C/C=C/C(C)=C\C#N)OC)[C@H](OP(=O)(O)O)C3(C)C)co1)N(C)C | 0.0014 µM (active)
